“And” between values parts separate entries of the source, which are not always exact repeats. Equal entries are not always repeated. Results filed as inconclusive are left out. Where a call stands in place of a potency, no number is given. Where a structure was tested more than once in an assay, its records may differ in their call. The source made the active and inactive calls. Unless noted, calls come from the whole dose curve; as a rule, active = well fitted curve in the direction sought with a large enough effect in the repeat runs; inconclusive = weak or mixed curves; inactive = no such curve, though single readings can be large; an effect the other way counts as inactive or inconclusive. Positions of bridges follow the written chain, without caps; N, C: chain ends. Non-standard residues stand in square brackets, D forms with d. Residues, ends and D or L forms follow the SMILES beside them. *: point of attachment. X1 = CC[C@@H](C)[C@@H](N)C1=N[C@H](C(=O)*)CS1; d(aIle) = CC[C@H](C)[C@@H](N)C(=O)O; dOrn = NCCC[C@@H](N)C(=O)O
Columns and labels:
[1] = qHTS assay to identify small molecule antagonists of the thyroid receptor (TR) signaling pathway - cell viability counter screen (AID 743064); note: nearly all actives have a fitted effect of over 50% in size
Summary of the method: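 GH3.TRE-Luc rat pituitary cells dosed after 4 hr plating, co-stimulated with T3 at 1 nM final, incubated 23.5 h at 37 C. Viability measured in the same wells by CellTiter-Fluor fluorescence after 30 min further at 37 C.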

[2] = qHTS assay to identify small molecule antagonists of the thyroid receptor (TR) signaling pathway (AID 743065); note: nearly all actives have a fitted effect of over 55% in size; note: potency is the fitted concentration of half-maximal effect
Summary of the method: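 GH3.TRE-Luc rat pituitary cells carrying two TR response elements driving luciferase were plated for 4 h, given compound plus 1 nM T3 (final), and incubated 23.5 h at 37 C. ONE-Glo luminescence measured reporter inhibition; CellTiter-Fluor fluorescence tracked cytotoxicity.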

[3] = tested on: thyroid hormone receptor (rat, GH3 cells); assay: qHTS assay to identify small molecule agonists of the thyroid receptor (TR) signaling pathway (AID 743066; calls by dose curve)
[4] = target: Estrogen receptor (Homo sapiens) (UniProt P03372); assay: qHTS assay to identify small molecule antagonists of the estrogen receptor alpha (ER-alpha) signaling pathway (AID 743069; active = well fitted curve in the direction sought with a large enough effect in the signal ratio in the repeat runs, not every such curve was filed as active; the % refers to the signal ratio)
Summary of the method: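 HEK293 cells stably carrying an ER-alpha-UAS-bla beta-lactamase reporter were pre-cultured overnight in 2% charcoal-stripped FBS medium. Test compounds in DMSO were added together with 17beta-estradiol for 18 hr at 37C. Read-out was fluorescence after 2 hr with LiveBLAzer B/G FRET substrate at room temperature.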

[5] = qHTS assay to identify small molecule antagonists of the estrogen receptor alpha (ER-alpha) signaling pathway - cell viability counter screen (AID 743074; calls by dose curve; note: nearly all actives have a fitted effect of over 45% in size)
[6] = target: Estrogen receptor (Homo sapiens) (UniProt P03372); assay: qHTS assay to identify small molecule agonists of the estrogen receptor alpha (ER-alpha) signaling pathway (AID 743075; calls by dose curve)
[7] = target: Estrogen receptor (Homo sapiens) (UniProt P03372); assay: qHTS assay to identify small molecule agonists of the estrogen receptor alpha (ER-alpha) signaling pathway using the BG1 cell line (AID 743079); note: nearly all actives have a fitted effect of over 20% in size; note: potency is the fitted concentration of half-maximal effect
[8] = qHTS assay to identify small molecule antagonists of the estrogen receptor alpha (ER-alpha) signaling pathway using the BG1 cell line (AID 743080; calls by dose curve;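 note: BG1 cells stimulated with 17beta-estradiol alongside compound; nearly all actives have a fitted effect of over 25% in size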; note: potency is the fitted concentration of half-maximal effect)
Summary of the method: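 Luciferase inhibition measured with ONE-Glo after 30 min at RT in BG1Luc4E2 cells given test compounds and 17beta-estradiol for 21.5 h at 37 C; CellTiter-Fluor viability read in the same wells beforehand.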

[9] = qHTS assay to identify small molecule antagonists of the estrogen receptor alpha (ER-alpha) signaling pathway using the BG1 cell line - cell viability counter screen (AID 743081);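 note: compound given together with 17beta-estradiol as the ER stimulus; series mostly up to about 70 µM; nearly all actives have a fitted effect of over 45% in size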
Aromatase (Homo sapiens) = Aromatase (Homo sapiens) (UniProt P11511); assay: qHTS assay to identify aromatase inhibitors (AID 743083); note: nearly all actives have a fitted effect of over 55% in size; note: potency is the fitted concentration of half-maximal effect
[10] = qHTS assay to identify aromatase inhibitors - cell viability counter screen (AID 743084);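 note: cells stimulated with testosterone during compound exposure; nearly all actives have a fitted effect of over 55% in size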
[11] = target: Aryl hydrocarbon receptor (Homo sapiens) (UniProt P35869); assay: qHTS assay to identify small molecule that activate the aryl hydrocarbon receptor (AhR) signaling pathway (AID 743085); note: nearly all actives have a fitted effect of over 15% in size; note: potency is the fitted concentration of half-maximal effect;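 for activation: HG2L7.5c1 human HepG2 liver cells with stably integrated DRE-driven firefly reporter; series mostly up to about 70 µM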
Summary of the method: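 HepG2 cells stably carrying a 20-DRE firefly luciferase reporter (HG2L7.5c1) treated with compound for 24 hr at 37C. Luciferase read by ONE-Glo luminescence, with CellTiter-Fluor viability read first.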

[12] = qHTS assay to identify small molecule that activate the aryl hydrocarbon receptor (AhR) signaling pathway - cell viability counter screen (AID 743086);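 note: HepG2 liver cells carrying the AhR DRE luciferase reporter; series mostly up to about 70 µM; nearly all actives have a fitted effect of over 45% in size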
Summary of the method: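 HepG2-AhR-luc (HG2L7.5c1) cells, 4000/well, were preincubated 5 h at 37C, exposed to compound in qHTS format for 24 hr at 37C, then given CellTiter-Fluor for 30 min; viability was read as fluorescence in the reporter wells.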

[13] = target: Peroxisome proliferator-activated receptor gamma (Homo sapiens) (UniProt P37231); assay: qHTS assay to identify small molecule agonists of the peroxisome proliferator-activated receptor gamma (PPARg) signaling pathway (AID 743094; active = well fitted activation curve with a large enough effect in the signal ratio in the repeat runs, not every such curve was filed as active; the % refers to the signal ratio)
Summary of the method: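 Compounds dissolved in DMSO were added to PPARg UAS-bla HEK293H cells for 17 h at 37C, and reporter expression was quantified by fluorescence intensity after 1 h with LiveBLAzer B/G FRET substrate.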

Chain of Estrogen receptor (Homo sapiens) (P03372 whole entry, looked up): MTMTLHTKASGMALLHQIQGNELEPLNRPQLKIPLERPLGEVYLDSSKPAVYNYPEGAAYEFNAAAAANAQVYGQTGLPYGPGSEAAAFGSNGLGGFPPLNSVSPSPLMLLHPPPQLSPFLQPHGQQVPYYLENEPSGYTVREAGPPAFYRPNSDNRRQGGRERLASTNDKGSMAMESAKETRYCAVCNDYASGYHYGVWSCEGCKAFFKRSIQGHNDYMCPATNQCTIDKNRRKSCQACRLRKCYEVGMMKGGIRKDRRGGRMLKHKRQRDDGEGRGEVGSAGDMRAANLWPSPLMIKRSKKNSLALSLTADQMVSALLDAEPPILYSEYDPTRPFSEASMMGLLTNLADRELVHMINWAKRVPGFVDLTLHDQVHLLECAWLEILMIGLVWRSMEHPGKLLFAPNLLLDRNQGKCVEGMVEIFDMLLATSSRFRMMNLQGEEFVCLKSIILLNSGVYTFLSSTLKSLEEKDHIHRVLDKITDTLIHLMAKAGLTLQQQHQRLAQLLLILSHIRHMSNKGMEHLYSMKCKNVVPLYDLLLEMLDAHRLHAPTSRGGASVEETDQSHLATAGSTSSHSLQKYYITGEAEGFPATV
Chain of Peroxisome proliferator-activated receptor gamma (Homo sapiens) (P37231 whole entry, looked up): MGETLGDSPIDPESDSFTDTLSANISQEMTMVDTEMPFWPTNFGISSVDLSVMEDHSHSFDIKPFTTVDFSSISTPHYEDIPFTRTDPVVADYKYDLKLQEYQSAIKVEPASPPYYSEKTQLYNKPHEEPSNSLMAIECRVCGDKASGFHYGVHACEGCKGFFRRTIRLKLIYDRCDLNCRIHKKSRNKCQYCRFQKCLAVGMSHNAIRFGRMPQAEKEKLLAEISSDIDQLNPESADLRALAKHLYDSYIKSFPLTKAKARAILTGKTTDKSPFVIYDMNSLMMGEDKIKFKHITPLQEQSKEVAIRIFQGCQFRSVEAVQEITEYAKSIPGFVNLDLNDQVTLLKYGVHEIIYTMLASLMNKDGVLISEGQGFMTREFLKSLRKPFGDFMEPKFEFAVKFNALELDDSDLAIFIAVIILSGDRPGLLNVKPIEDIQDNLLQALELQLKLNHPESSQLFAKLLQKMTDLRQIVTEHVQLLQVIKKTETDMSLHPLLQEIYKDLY
Chain of Aryl hydrocarbon receptor (Homo sapiens) (P35869 whole entry, looked up): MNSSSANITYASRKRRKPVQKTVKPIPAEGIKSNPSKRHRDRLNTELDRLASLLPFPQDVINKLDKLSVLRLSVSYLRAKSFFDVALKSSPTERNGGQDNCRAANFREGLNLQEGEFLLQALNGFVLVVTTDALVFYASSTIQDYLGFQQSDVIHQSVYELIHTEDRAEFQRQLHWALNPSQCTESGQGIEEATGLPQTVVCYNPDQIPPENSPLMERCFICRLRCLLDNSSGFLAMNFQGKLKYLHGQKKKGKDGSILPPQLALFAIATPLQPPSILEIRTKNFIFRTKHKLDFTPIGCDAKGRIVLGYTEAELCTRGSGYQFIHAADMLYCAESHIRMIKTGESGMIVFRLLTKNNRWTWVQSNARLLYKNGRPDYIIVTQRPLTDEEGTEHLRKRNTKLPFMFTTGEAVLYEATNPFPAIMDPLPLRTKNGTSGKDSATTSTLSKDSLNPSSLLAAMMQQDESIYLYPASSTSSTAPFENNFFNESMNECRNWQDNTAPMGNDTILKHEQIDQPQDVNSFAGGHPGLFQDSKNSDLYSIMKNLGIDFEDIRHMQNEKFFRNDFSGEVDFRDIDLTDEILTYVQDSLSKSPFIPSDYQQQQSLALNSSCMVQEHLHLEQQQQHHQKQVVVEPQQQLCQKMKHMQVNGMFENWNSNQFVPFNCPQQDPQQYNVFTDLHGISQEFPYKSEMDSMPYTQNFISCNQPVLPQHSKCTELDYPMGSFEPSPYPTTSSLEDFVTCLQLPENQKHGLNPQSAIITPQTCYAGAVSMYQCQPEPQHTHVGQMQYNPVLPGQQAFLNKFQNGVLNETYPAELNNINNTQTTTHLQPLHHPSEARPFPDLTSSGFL
Chain of Aromatase (Homo sapiens) (P11511 whole entry, looked up): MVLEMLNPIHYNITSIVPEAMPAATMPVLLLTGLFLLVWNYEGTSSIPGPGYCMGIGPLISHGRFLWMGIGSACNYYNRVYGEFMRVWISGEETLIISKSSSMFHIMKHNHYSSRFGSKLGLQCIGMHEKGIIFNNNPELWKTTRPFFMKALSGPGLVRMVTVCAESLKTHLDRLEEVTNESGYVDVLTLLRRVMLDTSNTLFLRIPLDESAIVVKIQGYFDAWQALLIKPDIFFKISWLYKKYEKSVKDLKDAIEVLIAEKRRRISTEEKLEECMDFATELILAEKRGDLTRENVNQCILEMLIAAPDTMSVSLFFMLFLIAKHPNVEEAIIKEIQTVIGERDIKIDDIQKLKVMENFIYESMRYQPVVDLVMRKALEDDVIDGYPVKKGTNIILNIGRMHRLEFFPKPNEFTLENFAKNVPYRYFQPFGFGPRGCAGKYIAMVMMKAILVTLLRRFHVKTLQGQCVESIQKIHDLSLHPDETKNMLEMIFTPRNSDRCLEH

Row | Structure (SMILES) | Potency [1] | Potency [2] | Potency [3] | Potency [4] | Potency [5] | Potency [6] | Potency [7] | Potency [8] | Potency [9] | Potency (Aromatase (Homo sapiens)) | Potency [10] | Potency [11] | Potency [12] | Potency [13]
1 | CSCCC(N)C(=O)O (stereo unspecified) | inactive | inactive | inactive | inactive | inactive | inactive | inactive | inactive | inactive | inactive | inactive | inactive | inactive | inactive
2 | NCCCC[C@H](NC(=O)[C@@H]1CCCN1C(=O)[C@@H]1CSSC[C@H](N)C(=O)N[C@@H](Cc2ccc(O)cc2)C(=O)N[C@@H](Cc2ccccc2)C(=O)N[C@@H](CCC(N)=O)C(=O)N[C@@H](CC(N)=O)C(=O)N1)C(=O)NCC(N)=O | inactive | inactive | inactive | inactive | inactive | inactive | inactive | inactive | inactive | inactive | inactive | inactive | inactive | inactive
3 | CC1=C(/C=C/C(C)=C/C=C/C(C)=C/C=C/C=C(C)/C=C/C=C(C)/C=C/C2=C(C)CCCC2(C)C)C(C)(C)CCC1 | inactive | inactive | inactive | inactive | inactive | inactive | inactive | inactive | inactive | inactive | inactive | inactive | inactive | inactive
4 | C=C1[C@@H]2CC[C@@H](C2)C1(C)C | inactive | inactive | inactive | inactive | inactive | inactive | 29.8 µM (active) | inactive | inactive | inactive | inactive | inactive | inactive | inactive
5 | CC(C)=CCC/C(C)=C/CC/C(C)=C/CC/C(C)=C/CC1=C(C)C(=O)c2ccccc2C1=O | inactive | inactive | inactive | inactive | inactive | inactive | inactive | inactive and 9.44 µM (active) | inactive | inactive | inactive | 10.6 µM (active) | inactive | inactive
6 | OCC1(CO)COC(C(Cl)(Cl)Cl)OC1 | inactive | inactive | inactive | inactive | inactive | inactive | inactive | inactive | inactive | inactive | inactive | inactive | inactive | inactive
7 | CC(C)=CCC/C(C)=C/CC/C(C)=C/CC/C=C(\C)CC/C=C(\C)CCC=C(C)C | inactive | inactive | inactive | inactive | inactive | inactive | inactive | inactive | inactive | inactive | inactive | inactive | inactive | inactive
8 | CCOc1ccc(NC(=S)Nc2ccc(OCC)cc2)cc1 | inactive | inactive | inactive | inactive | inactive | inactive | inactive | inactive | inactive | inactive | inactive | inactive | inactive | inactive
9 | C[C@H](NCCc1ccc(O)cc1)[C@H](O)c1ccc(O)cc1 | inactive | inactive | inactive | inactive | inactive | inactive | inactive | inactive | inactive | inactive | inactive | inactive | inactive | inactive
10 | C=CC(N)CCC(=O)O (stereo unspecified) | inactive | inactive | inactive | inactive | inactive | inactive | inactive | inactive | inactive | inactive | inactive | inactive | inactive | inactive
11 | Cc1ccc(C(C)(C)c2ccc(C)cc2)cc1 | inactive | inactive | inactive | inactive | inactive | inactive | inactive | inactive | inactive | inactive | inactive | inactive | inactive | inactive
12 | CC[C@@H](C)[C@@H](N)C1=N[C@H](C(=O)N[C@@H](CC(C)C)C(=O)N[C@@H](CCC(=O)O)C(=O)N[C@@H](C(=O)N[C@@H]2CCCCNC(=O)[C@@H](CC(N)=O)NC(=O)[C@@H](CC(=O)O)NC(=O)[C@@H](Cc3cnc[nH]3)NC(=O)[C@@H](Cc3ccccc3)NC(=O)[C@@H]([C@H](C)CC)NC(=O)[C@@H](CCCN)NC2=O)[C@@H](C)CC)CS1 (X1-LE[d(aIle)][dK][dOrn][dI][dF][dH][dD][dN]; lactam 4-C) | inactive | inactive | inactive | inactive | inactive | inactive | 4.03 µM (active) and inactive | inactive | inactive | inactive | inactive | inactive | inactive | inactive
13 | CCOC(=O)COc1ccc2c(=O)cc(-c3ccccc3)oc2c1 | inactive | inactive | inactive | inactive | inactive | inactive | inactive | inactive | inactive | inactive | inactive | inactive | inactive | inactive
14 | CC(C)CCC[C@@H](C)[C@H]1CC[C@H]2[C@@H]3CC=C4C[C@@H](O)CC[C@]4(C)[C@H]3CC[C@]12C | inactive | inactive | inactive | inactive | inactive | inactive | inactive | inactive | inactive | inactive | inactive | inactive | inactive | inactive
15 | CC12CCC(C1)C(C)(C)C2=O (stereo unspecified) | inactive | inactive | inactive | inactive | inactive | inactive | inactive | inactive | inactive | inactive | inactive | inactive | inactive | inactive
16 | CCc1ncnc2cc(OC)c(OC)cc12 | inactive | inactive | inactive | inactive | inactive | inactive | inactive | inactive | inactive | inactive | inactive | inactive | inactive | 

Row | Structure (SMILES) | Potency [1] | Potency [2] | Potency [3] | Potency [4] | Potency [5] | Potency [6] | Potency [7] | Potency [8] | Potency [9] | Potency (Aromatase (Homo sapiens)) | Potency [10] | Potency [11] | Potency [12] | Potency [13]
17 | COc1ccc(/C=C/C(=O)Nc2ccccc2C(=O)O)cc1OC | inactive | 4.73 µM (active) | inactive | inactive | inactive | inactive | inactive | 8.41 µM (active) | inactive | inactive | inactive | 3.35 µM (active) | inactive | inactive
18 | CCCCCCCCCC(=O)NO | inactive | inactive | inactive | inactive | inactive | inactive | inactive | inactive | inactive | inactive | inactive | inactive | inactive | inactive
19 | C[S+](C)CCC(N)C(=O)O (stereo unspecified) | inactive | inactive | inactive | inactive | inactive | inactive | inactive | inactive | inactive | inactive | inactive | inactive | inactive | inactive
20 | O=C(O)c1ccc(NC2OC[C@@H](O)[C@H](O)[C@H]2O)cc1 (stereo partly specified) | inactive | inactive | inactive | inactive | inactive | inactive | inactive | inactive | inactive | inactive | inactive | inactive | inactive | inactive
21 | CO/N=C(\C(=O)N[C@@H]1C(=O)N2C(C(=O)[O-])=C(C[n+]3cccc4c3CCC4)CS[C@H]12)c1csc(N)n1 | inactive | inactive | inactive | inactive | inactive | inactive | inactive | inactive | inactive | inactive | inactive | inactive | inactive | 
22 | C=CCN1C(=O)C(CC(C)C)NC1=S (stereo unspecified) | inactive | inactive | inactive | inactive | inactive | inactive | inactive | inactive | inactive | inactive | inactive | inactive | inactive | inactive
23 | OCl | inactive | inactive | inactive | inactive | inactive | inactive | inactive | inactive | inactive | inactive | inactive | inactive | inactive | inactive
24 | N=C(N)n1cccn1 | inactive | inactive | inactive | inactive | inactive | inactive | inactive | inactive | inactive | inactive | inactive | inactive | inactive | inactive
25 | Cc1cnc(C(=O)O)c[n+]1[O-] | inactive | inactive | inactive | inactive | inactive | inactive | inactive | inactive | inactive | inactive | inactive | inactive | inactive | inactive
26 | Nc1c(CC(=O)O)cccc1C(=O)c1ccccc1 | inactive | inactive | inactive | inactive | inactive | inactive | inactive and 10.6 µM (active) | inactive | inactive | inactive | inactive | inactive | inactive | 
27 | O=C(O)CCCC/C=C(\c1ccccc1)c1cccnc1 | inactive | inactive | inactive | inactive | inactive | inactive | inactive | inactive | inactive | inactive | inactive | inactive | inactive | inactive
28 | COC1=C(OC)C(=O)C(C/C=C(\C)CC/C=C(\C)CC/C=C(\C)CC/C=C(\C)CC/C=C(\C)CC/C=C(\C)CC/C=C(\C)CC/C=C(\C)CC/C=C(\C)CCC=C(C)C)=C(C)C1=O | inactive | inactive | inactive | inactive | inactive | inactive | inactive | inactive | inactive | inactive | inactive | inactive | inactive | inactive
29 | O=C(Cn1cnnn1)N[C@@H]1C(=O)N2C(C(=O)O)=C(CSc3nncs3)CS[C@H]12 | inactive | inactive | inactive | inactive | inactive | inactive | inactive | inactive | inactive | inactive | inactive | inactive | inactive | inactive
30 | C/C(=C(/CCO)SSCC1CCCO1)N(C=O)Cc1cnc(C)nc1N (stereo unspecified) | inactive | inactive | inactive | inactive | inactive | inactive | inactive | inactive | inactive | inactive and 29.8 µM (active) | inactive | inactive | inactive | inactive
31 | O=C1c2ccccc2CN2C(=O)c3ccccc3CN12 | inactive | inactive | inactive | inactive | inactive | inactive | inactive | inactive | inactive | inactive | inactive | inactive | inactive | inactive

— PubChem BioAssay (Tox21)
